The panel holds about 79,000 compounds, 15% with a hit somewhere; the sample as a whole holds those more often. No stated cut-off is given here; in the data, active means growth inhibition above about 70%; inactive means the rest.
Columns and labels:
[1] = NCI Yeast Anticancer Drug Screen. Data for the rad50 strain (AID 155);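 further: 0% = growth of vehicle-only cultures of the same strain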; conditions: S. cerevisiae rad50 strain growth inhibition; at 50.0 µM; stronger effect = higher value
How it was run: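 Growth of the mutant yeast was measured after compound exposure and referenced to vehicle-treated cultures.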

[2] = NCI Yeast Anticancer Drug Screen. Data for the mec2-1 strain (AID 157); conditions: S. cerevisiae mec2-1 strain, at 50.0 µM, stronger effect = higher value
How it was run: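 Compounds were applied to mec2-1 yeast cells. Their growth was then compared with that of vehicle-treated cultures to give growth inhibition.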

[3] = NCI Yeast Anticancer Drug Screen. Data for the sgs1 mgt1 strain (AID 161);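 further: 0% = growth of cultures given vehicle only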; conditions: S. cerevisiae sgs1 mgt1 strain, at 50.0 µM, stronger effect = higher value
How it was run: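 Yeast cells carrying a defined DNA-repair defect were exposed to test compounds. Growth inhibition was measured relative to vehicle-treated controls.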

[4] = NCI Yeast Anticancer Drug Screen. Data for the cln2 rad14 strain (AID 165);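 further: 0% = growth equal to vehicle treated cultures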; conditions: S. cerevisiae cln2 rad14 strain, at 50.0 µM, stronger effect = higher value
How it was run: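 Strain: cln2 rad14 yeast, altered in cell cycle control and DNA damage repair. Read-out: growth inhibition vs vehicle.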

[5] = NCI Yeast Anticancer Drug Screen. Data for the bub3 strain (AID 167); conditions: S. cerevisiae bub3 mutant strain, at 50.0 µM, stronger effect = higher value
How it was run: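 Whole-cell yeast assay. The mutant strain was incubated with compounds, and growth inhibition was determined by comparison with vehicle-treated cells.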

[6] = NCI Yeast Anticancer Drug Screen. Data for the mlh1 rad18 strain (AID 175); conditions: S. cerevisiae mlh1 rad18 strain growth inhibition; at 50.0 µM; stronger effect = higher value
How it was run: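 A repair-deficient yeast strain is exposed to test compound, and growth is scored relative to vehicle-treated controls.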

Measured: growth inhibition

Cc1ccc2c(c1)C(c1ccccc1)(c1ccccc1)N(c1ccccc1)S2(=O)=O
inactive: [1] 51.2% | [2] 34.2% | [3] 64.7% | [4] 25.2% | [5] 20.5% | [6] 58.6%

COC(=N)c1nnn(-c2ccccc2)n1
inactive: [1] -8.6% | [2] -8% | [3] -5.05% | [4] -16.1% | [5] 2.05% | [6] -17.9%

COc1ccc(/C=C2\N=C(c3ccccc3)OC2=O)c(Cl)c1OC
inactive: [1] -9.35% | [2] -3.5% | [3] -25% | [4] 1.6% | [5] -5.25% | [6] -3%

O=C(c1ccccc1)c1ccc2[nH]ccc(=O)c2c1
inactive: [1] -4.7% | [2] 0.5% | [3] -3.7% | [4] -31.1% | [5] -7.85% | [6] 4.3%

O=C(N/N=C\c1ccc(Cl)cc1)Nc1ccc2ccccc2c1
inactive: [1] 2.9% | [2] 11.1% | [3] 4.35% | [4] 12.9% | [5] 20% | [6] 29.1%

CCNC(=S)Nc1ccc(Cl)cc1
inactive: [1] 27.2% | [2] 40.4% | [3] 39% | [4] -6.1% | [5] 53.4% | [6] 35.8%

ClCC[n+]1ccc2ccccc2c1
inactive: [1] 3.95% | [2] 11.6% | [3] -13.4% | [4] -13.8% | [5] -9.05% | [6] -10.7%

C/C=C1\CN2CCc3c([nH]c4ccccc34)C2CC1CCO (stereo unspecified)
inactive: [1] -16.8% | [2] -10.9% | [3] -5.4% | [4] 12.7% | [5] -26.7% | [6] -24.9%

CC(=O)Nc1cc(C)c(C)cc1NC(C)=O
inactive: [1] -23.9% | [2] -16.6% | [3] -8.35% | [4] -21.8% | [5] -5.1% | [6] -7.4%

CC(=O)Nc1c(CCCCc2ccccc2)[nH]c(=O)[nH]c1=O
inactive: [1] 1.8% | [2] 22.5% | [3] 25.8% | [4] 1.4% | [5] 17% | [6] -0.95%

CCCOC(=O)c1ccnc(C(=O)OCCC)c1
inactive: [1] 4.85% | [2] 4.85% | [3] -1.2% | [4] -16.2% | [5] -9.9% | [6] -13.6%

Oc1cc(O)c2c(-c3c(O)c(-c4ccc(O)c(O)c4)[o+]c4cc(O)cc(O)c34)c(O)c(-c3ccc(O)c(O)c3)[o+]c2c1
inactive: [1] 44.4% | [2] 4.85% | [3] 9.6% | [4] 11.1% | [5] 22.7% | [6] 21.8%

C=C(C)C(=O)O[C@H]1CC2=C[C@@H](C[C@@]3(C)O[C@@H]3[C@H]3OC(=O)C(=C)[C@@H]31)OC2=O
inactive: [1] -8.35% | [2] 10.1% | [3] 22.2% | [4] 6.4% | [5] -10% | [6] -5.15%

Cc1cc(=O)n2ccnc2[nH]1
inactive: [1] 24.2% | [2] 11.3% | [3] 6.2% | [4] 19.1% | [5] 9.65% | [6] 20.1%

COC(C[P+](Cc1ccccc1)(c1ccccc1)c1ccccc1)OC
inactive: [1] 66.9% | [2] -2.7% | [3] 39% | [4] 2.4% | [5] 4.1% | [6] 4.35%

CC(C)(C)NCC1CCCC1
inactive: [1] 0.55% | [2] -1.5% | [3] 2.4% | [4] -22.9% | [5] -11.4% | [6] -3.8%

N#Cc1cc2ccccc2n(Cc2ccccc2)c1=O
inactive: [1] -8.85% | [2] -9.9% | [3] -9.4% | [4] 7.85% | [5] 3.75% | [6] -9.55%

O=C(O)/C=C/C(=O)N1Cc2cc3ccccc3nc2C1
inactive: [1] -5.75% | [2] -31.1% | [3] -45.8% | [4] -28.1% | [5] -56.2% | [6] -13.7%

CCOC(=O)CSc1cc(C)[o+]c(C)c1
inactive: [1] 4.6% | [2] 6.25% | [3] 6.8% | [4] 15% | [5] -6.4% | [6] -3.15%

CC(=O)C(OCCCl)OCCCl
inactive: [1] 2.9% | [2] -7.65% | [3] 1.6% | [4] -1.5% | [5] 0.3% | [6] -2.95%

COC1=NC(NC2OCC(O)C(O)C2O)=C(NC(C)=O)CN1C (stereo unspecified)
inactive: [1] -46.5% | [2] -41.4% | [3] -20.1% | [4] -3.65% | [5] -31.7% | [6] -22.4%

c1ccc2c(c1)CCCC(N1CCOCC1)C2 (stereo unspecified)
inactive: [1] 2.3% | [2] 2.7% | [3] 16.9% | [4] 11.1% | [5] -24.3% | [6] 15.9%

CC1CSC(C)(C)C(=O)N1 (stereo unspecified)
inactive: [1] 16.2% | [2] 14.8% | [3] 2.35% | [4] -26.8% | [5] 13.8% | [6] 19.9%

CN1C(=O)C2C=CC1c1ccccc12 (stereo unspecified)
inactive: [1] -0.75% | [2] -3.95% | [3] -8.8% | [4] -37% | [5] -6.5% | [6] 2.55%

COc1ccc(CC2=c3cc(OC)c(OC)cc3=CCN2)cc1OC
inactive: [1] 12.1% | [2] 4.5% | [3] 9.7% | [4] 12.2% | [5] -2.85% | [6] -5.75%

CC(=O)N(C(C)=O)N1C(=O)C2C3C=CC(C4CC34)C2C1=O (stereo unspecified)
inactive: [1] 30.2% | [2] 17% | [3] 15.8% | [4] 19.6% | [5] 2.95% | [6] 23.4%

CSc1nc(N)n2nc(C3CC3)cc2n1
inactive: [1] 5.5% | [2] -10.8% | [3] 16.1% | [4] 21.4% | [5] 15.9% | [6] 3.4%

c1csc(-c2cc(-c3cccs3)c(-c3ccsc3)s2)c1
inactive: [1] -46.8% | [2] -43.4% | [3] -32.2% | [4] -26.2% | [5] -19.5% | [6] -46%

[O-]c1csc2n(-c3ccccc3)c3ccccc3[n+]12
inactive: [1] 4.95% | [2] -16% | [3] 1.85% | [4] 28.4% | [5] -4.65% | [6] 6.65%

COc1ccccc1Nc1nc(N)nc(N)c1N=O
inactive: [1] 11.4% | [2] -36.1% | [3] -16.2% | [4] -27.7% | [5] -34.6% | [6] -56.1%

CC[N+](C)(C)CC(O)(O)C(F)F
inactive: [1] -28.1% | [2] -32.7% | [3] -17.1% | [4] 2.25% | [5] -26.8% | [6] -16.2%

O=C(Nn1c(-c2ccccc2)nc2ccccc2c1=O)c1cccc([N+](=O)[O-])c1
inactive: [1] -27.8% | [2] -33.9% | [3] -14.2% | [4] 5.5% | [5] 23.8% | [6] 3.85%

Cc1cccc(NC(=O)O/N=C(\Cl)C(C)C)c1
inactive: [1] -13.8% | [2] -34.9% | [3] 70% | [4] 0.4% | [5] 35.4% | [6] -43.4%

CCc1nc(N)nc(N)c1-c1ccc(Cl)c([N+](=O)[O-])c1
inactive: [1] 4.35% | [2] 4.95% | [3] -8.35% | [4] -7.1% | [5] -31.1% | [6] -13.6%

c1ccc2c(c1)C(=NOc1nc3ccccc3c3ccccc13)c1ccccc1-2
inactive: [1] -4.85% | [2] 10.6% | [3] 8.75% | [4] 3.65% | [5] 7.95% | [6] 12%

COC1=C(OC)C(=O)c2cc(SC)c(=O)c(SC)cc2C1=O
inactive: [1] -54.8% | [2] -29.2% | [3] -40.5% | [4] -22.1% | [5] -54.6% | [6] -60.2%

O=C(O)c1ccc(Cl)cc1[N+](=O)[O-]
inactive: [1] 23.4% | [2] -8.5% | [3] 21.6% | [4] 19.9% | [5] 0.5% | [6] 25.1%

CCCC(=O)Oc1cccc(C)c1
inactive: [1] 15.7% | [2] 4.75% | [3] 0.1% | [4] 14.6% | [5] 0.1% | [6] -17.8%

OC(c1cc(-c2ccccc2)nc2c1ccc1ccccc12)C1CCCCN1 (stereo unspecified)
inactive: [1] 32.5% | [2] 16.7% | [3] -17.1% | [4] 14% | [5] 11.6% | [6] 26.4%

COc1cc(O)c2c(c1)C(=O)c1cc(C)cc(O)c1C2=O
inactive: [1] -15.1% | [2] -22.9% | [3] -18.6% | [4] -21.1% | [5] -26.2% | [6] -10.8%

COC(=O)C(Cl)(Cl)c1nc(NC(C)=O)[nH]c(=O)c1Cl
inactive: [1] 0.45% | [2] 13.3% | [3] 3.65% | [4] -20% | [5] -16.4% | [6] 0.45%

Reference: PubChem BioAssay (NCI)
